In all, about 33,000 sequences were measured (“E-score (-0.5 to 0.5)”: median about -0.036, highest 2% from about 0.37 on). The list comes from a sample in which the highest values are over-represented; it also holds similar and randomly drawn sequences.
These sequences were tested against T1, Yer064c (UniProt P40041) (assay: PBM E-score (8-mer binding enrichment) (E-score (-0.5 to 0.5)); higher = stronger / more preferred TF binding). Conditions: protein concentration: 200 nM; construct: GST-full length.
T1 sequence: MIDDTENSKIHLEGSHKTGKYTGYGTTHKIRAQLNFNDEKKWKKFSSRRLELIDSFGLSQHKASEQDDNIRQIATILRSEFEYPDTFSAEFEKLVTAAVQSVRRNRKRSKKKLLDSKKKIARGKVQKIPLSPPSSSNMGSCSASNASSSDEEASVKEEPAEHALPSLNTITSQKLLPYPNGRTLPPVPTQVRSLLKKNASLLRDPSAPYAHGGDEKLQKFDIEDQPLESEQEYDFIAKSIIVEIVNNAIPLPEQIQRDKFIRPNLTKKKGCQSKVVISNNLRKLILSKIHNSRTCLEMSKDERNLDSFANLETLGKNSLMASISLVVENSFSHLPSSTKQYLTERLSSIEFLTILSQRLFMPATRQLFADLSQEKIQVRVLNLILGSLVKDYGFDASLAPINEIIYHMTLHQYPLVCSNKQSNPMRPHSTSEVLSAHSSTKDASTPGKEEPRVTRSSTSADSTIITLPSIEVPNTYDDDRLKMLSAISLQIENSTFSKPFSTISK
Procedure, shortened: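 E-scores (a modified Wilcoxon-Mann-Whitney statistic) were assigned by the Universal PBM Analysis Suite to every ungapped eight-base word pooled with its reverse complement. The input came from universal all-10-mer Agilent arrays made double-stranded by primer extension and probed with GST-tagged yeast transcription factors at about 100-200 nM. Fluorescent anti-GST detected bound protein, and masliner normalised the scans.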

Sequence | PBM E-score
CGTCACAA | -0.0973
ATTACTAG | 0.0126
CCTAAGTC | 0.276
ATTGACAA | 0.0616
GAGCACGC | -0.163
CCGTTTGA | 0.0399
GTGAATCA | 0.48
GATTCAGA | 0.389
AATGAGAC | 0.257
AATCATAC | 0.451
CACTACCA | -0.0175
ACTTTCTG | 0.208
AAGCGACC | -0.161
ATTTCTTC | -0.058
AGCGACTC | 0.412
CATAGTAA | 0.212
CTATCCGC | 0.00533
AATCATGT | 0.453
AACCAGTA | -0.0555
CGCGACCC | -0.0841
CGGTCACC | -0.0952
ATGTATTA | 0.0655
GTGACGGA | -0.0635
CGGAATTA | -0.0336
TGCGGACA | -0.121

Sequence | PBM E-score
GGTCAGAC | 0.0361
CGGCGATC | -0.0422
ATGACCGA | -0.0163
CGTGTATA | 0.0534
ATGTCATA | 0.013
TCGTCACA | -0.0543
ACGAGAAT | -0.125
GAACCAGA | 0.0172
CTGATTTA | 0.238
ACCGGCGG | -0.156
CCCGGCGG | -0.182
CGAGTCCA | 0.0419
CGATAGTC | 0.422
AGGGCGAC | -0.0248
GGAACTTA | -0.0956
AGGATTCA | 0.24
GGTAATTA | 0.0662
GCCATGAC | 0.307
TAGAGTAA | 0.0416
CATAGGGG | -0.149
TGACTGAA | 0.432
CCGAGCAA | -0.287
TATTCCCA | 0.00714
AGTTAGCG | -0.0192
GTGACTTA | 0.443

Sequence | PBM E-score
CCTCACCC | -0.213
CGGTAGTC | 0.409
AAAAGGAT | -0.0899
ATTGAATC | 0.375
AGACTACG | 0.322
AGGACTTG | 0.0575
GACTACAA | 0.402
TACTACGA | 0.181
TCAGCGAA | 0.186
AGACTCCA | 0.323
AATCAAGA | 0.235
GGCGAATA | -0.0639
GATCATAC | -0.0115
ACAGCCTC | -0.308
CTGACTTA | 0.407
GAAACTAC | 0.00139
TAATAGCA | -0.09
CATCACCG | 0.156
GATTCACA | 0.375
GAGTCGGA | 0.395
AGAGTACA | 0.171
GGGACTAA | 0.323
ACGACTAG | 0.359
ACTCAGAG | 0.302
TGGGCCCA | -0.123

Sequence | PBM E-score
CTACTCAG | 0.132
ACTCACCA | 0.388
CGGAGTCA | 0.477
AGTAGTAG | 0.00559
AGTTAGTG | 0.0232
GAGAGTCA | 0.481
GACTCGAC | 0.391
AGGTCATA | 0.171
TCTAGACA | 0.128
CCACTAAA | -0.0544
TGAGCTAA | 0.189
ATTGGTCA | 0.0959
TAATATTA | 0.207
CCCGCTGC | -0.00295
CCAACACC | -0.158
CTTAATCC | 0.114
TGATTACA | 0.41
AAGAGAGG | -0.104
AGCGCCGA | -0.00218
ACTTAACG | 0.0504
ACCACGGG | -0.0993
CGTGCACG | 0.0709
GAGACTGC | 0.217
CCTGATTA | 0.344
AATGATTA | 0.449

Sequence | PBM E-score
CATGATGA | 0.261
CTGATTGC | 0.274
AACTATAC | 0.172
CTAGAGTC | 0.366
CCTGACGA | 0.115
GCGACCCC | -0.237
GGGCCGAA | -0.287
GACTAAGA | 0.444
AGGGACTA | 0.222
AGTAAGTC | 0.354
AAGTCGCC | 0.222
ACGGGCCT | -0.363
CCCGACTC | 0.389
GCCCCGGA | -0.22
AAGGACTG | 0.184
GAGACTCA | 0.467
GATTATGA | 0.38
CAGTCATA | 0.448
CATGAATG | 0.197
AAAGTGCC | -0.0752
GACTACCC | 0.42
GTTAATCA | 0.451
AGTCGTAA | 0.378
AAGGAGTA | 0.0121
CGTCGTAG | 0.0225

Sequence | PBM E-score
AATATTGT | 0.0413
ACTCGAAC | 0.136
AGGCTACC | -0.0969
ATGACAAG | 0.0335
TACTAGGA | 0.0896
ATAGTCCG | 0.316
GAATCAAA | 0.268
GACAGTCC | 0.0581
AGTCAGGG | 0.439
CCCCTGCC | -0.204
GGAGACCA | -0.176
ACAGTCGG | 0.181
CCACGTAA | -0.177
ACACTCCG | -0.136
CTCAGTCC | 0.255
AGTCCAGG | 0.0238
GGTCAATA | 0.108
TACATTGA | 0.0284
GCCTATCC | -0.207
ACCGGAAG | -0.0509
GCCGTGCC | -0.24
ATTGGCTA | 0.0683
AACTCAGA | 0.164
AAAAGTCA | 0.374
GGAGATCC | -0.237

Sequence | PBM E-score
AGTGGGCC | -0.307
GGGAATCA | 0.418
GAGATTCA | 0.238
ATTCCTAA | 0.183
AGGGGGAT | -0.373
ATTAATTG | 0.238
GGCAGTGA | 0.0347
GTCAGTTA | 0.0503
CGTCGTAC | -0.0504
ACGACTTA | 0.276
ACAACTCT | 0.175
TACTTACA | -0.0596
ATCCGAAT | 0.0995
ACGAATCT | 0.123
CCCACATA | 0.0317
ATCGTCAC | -0.00908
ACTAATCA | 0.403
GGGCACCC | -0.269
AGTGACAC | -0.0262
ATCTGGCA | -0.118
AGTCAGAG | 0.428
GGTCACTA | -0.234
ACTCACCC | 0.401

Source: the supplement of paper PMC3334620
